rRNA inh HTS: inhibits bacterial ribosomal RNA function over humanized ribosomes | E. coli WT GFP vs humanized-ribosome RFP mutants, fluorescence, 24 h; hits give low values; DMSO median 0, no signal -100 | GFP signal change (wild-type ribosome), % (no concentration beside the values) | AID 720706 | 350,000 compounds, 1.6% hits;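 active = significant combined selectivity score with lowered wild-type GFP, culture density cut under 30%, mutant RFP and density less affected; inactive = any of these conditions unmet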
F508del corr: correctors of CFTR F508del function in bronchial epithelial cells | CFBE cells, YFP halide quenching; stimulated with forskolin plus potentiator P3; % fluorescence drop versus neutral controls | activity (quench increase), % at 7.58 µM | 350,000 compounds, 0.36% hits | AID 720511;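 active = mean added fluorescence quench of at least 8% versus neutral control, with both replicates also reaching 8%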;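 note: cells transiently co-express mutant CFTR-F508del with the halide-sensitive YFP; corrector assay measuring rescue of mutant channel to the surface after 24 h compound exposure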
ERAP1 HTS inh: ERAP1 (human) enzyme inhibition | Q9NZ08 | recombinant ERAP1, Leu-AMC fluorescence, 60 min | inhibition, % at 10.7 µM | 340,000 compounds, 0.15% hits;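 active = mean replicate inhibition of at least 30%, or all replicates individually reaching that 30% level; inactive = mean below 30% and not every replicate reaching it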;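 note: 0% = neutral control wells and 100% = L-leucinethiol positive control wells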
Target sequence (Q9NZ08 whole entry, looked up): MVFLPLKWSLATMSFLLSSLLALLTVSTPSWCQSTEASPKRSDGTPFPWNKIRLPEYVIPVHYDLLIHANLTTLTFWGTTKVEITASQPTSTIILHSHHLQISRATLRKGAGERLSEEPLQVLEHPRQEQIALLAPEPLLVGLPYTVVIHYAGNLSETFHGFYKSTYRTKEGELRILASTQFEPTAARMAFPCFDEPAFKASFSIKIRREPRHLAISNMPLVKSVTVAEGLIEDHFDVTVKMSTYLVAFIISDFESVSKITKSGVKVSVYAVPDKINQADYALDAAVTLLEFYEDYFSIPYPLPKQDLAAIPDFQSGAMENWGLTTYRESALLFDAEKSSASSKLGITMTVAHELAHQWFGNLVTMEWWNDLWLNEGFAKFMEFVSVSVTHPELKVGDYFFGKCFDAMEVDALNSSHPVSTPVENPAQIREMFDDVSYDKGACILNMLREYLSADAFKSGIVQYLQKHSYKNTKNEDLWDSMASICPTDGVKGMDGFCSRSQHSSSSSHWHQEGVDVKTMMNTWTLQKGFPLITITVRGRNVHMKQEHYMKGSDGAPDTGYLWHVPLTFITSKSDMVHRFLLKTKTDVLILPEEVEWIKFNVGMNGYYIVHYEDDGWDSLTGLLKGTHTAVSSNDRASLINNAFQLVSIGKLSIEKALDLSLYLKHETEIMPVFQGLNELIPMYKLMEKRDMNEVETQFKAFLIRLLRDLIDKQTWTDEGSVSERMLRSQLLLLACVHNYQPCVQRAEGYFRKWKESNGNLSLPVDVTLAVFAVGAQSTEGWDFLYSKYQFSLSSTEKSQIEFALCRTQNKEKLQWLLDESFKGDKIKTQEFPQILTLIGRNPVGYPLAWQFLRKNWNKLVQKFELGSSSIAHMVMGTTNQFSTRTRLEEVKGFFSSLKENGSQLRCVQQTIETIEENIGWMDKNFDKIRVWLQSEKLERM
ARNT TACC3 PPI: ARNT/TACC3 interaction disruption; Q9Y6A5; AlphaScreen His-ARNT PAS-B/GST-TACC3 binding, luminescence; TACC3 fragment carries E629A point mutation; inhibition, % at 9.99 µM; 390,000 compounds, 0.66% hits; AID 623870;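 active = mean inhibition of replicates at least 50% and at least half of replicates each reaching 50%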;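 note: 0% = complete ARNT plus TACC3 wells and 100% = ARNT alone without TACC3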
PvdQ inh: P. aeruginosa PvdQ acylase inhibition. purified PvdQ acylase, fluorescence plate reader. inhibition, % at 10 µM. AID 488965. 340,000 compounds, 0.063% hits; in the data active = inhibition above about 30%, passing the limit was not always enough;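 note: 0% = vehicle neutral wells and 100% = reference inhibitor wells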
Starred values were filed as active, the others as inactive; x = no result shown. Sampled rows, rich in hits. Any-hit rate of the full collection: about 2.1%.

SMILES	rRNA inh HTS	F508del corr	ERAP1 HTS inh	ARNT TACC3 PPI	PvdQ inh
COC(=O)[C@H]1[C@H](CO)[C@H]2Cn3c(ccc(/C=C/c4ccccc4)c3=O)[C@@H]1N2CC1CCCC1	-21	-1	-20	-144	x
CC=Cc1ccc2n(c1=O)C[C@H]1[C@H](CO)[C@@H](C(=O)OC)[C@@H]2N1CC1CCCC1 (mixture of isomers)	-5	0	0	x	x
COC(=O)[C@@H]1[C@@H](CO)[C@@H]2Cn3c(ccc(C4=CCCCC4)c3=O)[C@H]1N2Cc1ccccc1OC	-3	0	-1	x	x
COc1ccc(-c2ccc3n(c2=O)C[C@@H]2[C@@H](CO)[C@H](C(=O)O)[C@H]3N2C(=O)c2ccccc2F)cc1	2	x	-1	-3	x
CCC(=O)N1[C@@H]2Cn3c(ccc(-c4cccc(F)c4)c3=O)[C@H]1[C@@H](C(=O)OC)[C@@H]2CO	-2	-3	0	-3	x
C[C@]12CCC3C(CC[C@H]4C[C@@H](O)CC[C@]34C)C1C[C@@H](O)C2=O (some centres not stated)	-23*	3	-3	x	x
CC(=O)N1[C@@H]2c3ccc(-c4cccc(C(=O)N(C)C)c4)c(=O)n3C[C@H]1[C@H](CO)[C@H]2C(=O)O	0	-4	-2	x	x
CCCCn1nnnc1C(C1CC1)N1CCC(n2c(=O)[nH]c3ccccc32)CC1 (configuration not stated)	-20*	3	x	x	x
CN1CC[C@]23c4c5ccc(O)c4OC2[C@H](O)C=CC3[C@H]1C5 (some centres not stated)	x	x	-4	x	1
COC1C(C)OC(OC2CC(C)(O)Cc3cc4c(c(O)c32)C(=O)c2c(O)cc3c(c2C4=O)OC2OC3(C)C(O)C(N(C)C)C2O)C(OC)C1(C)OC (configuration not stated)	52	20*	5	17	-12
O=C(O)[C@@H]1[C@@H](CO)[C@@H]2Cn3c(ccc(-c4cccnc4)c3=O)[C@H]1N2S(=O)(=O)c1ccccc1F	1	-2	2	-8	x
C=CCn1c(O)c(/C=N/NC(=O)CCCC)c(=O)[nH]c1=S	8	0	2	69*	-3
CC(C)(C#CC(=O)O)OOC(c1ccccc1)(c1ccccc1)c1ccccc1	-8	0	41*	8	-10
CCOC(=O)C1CCCN(c2ccc([N+](=O)[O-])c3nonc23)C1 (configuration not stated)	32	14*	20	-4	3
CC[C@H]1CN2CCC1C[C@H]2[C@H](O)c1ccnc2ccc(OC)cc12 (some centres not stated)	x	9.8*	-3	3	4
CN(C)C(=O)Oc1c(Cl)cc(Cl)c2ccccc12	x	x	x	2	-7
COc1ccc2c3c1OC1C(O)C=CC4C(C2)[N+](C)(C)CCC341 (configuration not stated)	22	1	58*	-4	-12
CCC1(C)OC(c2ccccc2)=C/C(=C/C=C2C(=O)NC(=O)NC2=O)O1 (configuration not stated)	25	15*	1	3	0
CCCN1[C@@H]2Cn3c(ccc(-c4ccccc4)c3=O)[C@H]1[C@@H](C(=O)OC)[C@@H]2CO	1	1	0	-6	x
N#C/C(=C\c1ccc(O)cc1)C(=O)O (tested in a mixture with another compound)	x	11*	-1	-4	-3
CC[n+]1c(-c2ccccc2)c2cc(N)ccc2c2ccc(N)cc21	-33	10*	12	1	-18
C[C@H]1OC[C@@H](C[N+](C)(C)C)O1	7	-3	104*	-2	-15
COc1ccc(OC(=O)N(C)C[C@@H]2OCc3ccccc3-c3c(n(C)c4ccccc34)C(=O)N([C@@H](C)CO)C[C@H]2C)cc1	2	1	1	x	x
CC1OC(C[N+](C)(C)C)CC1O (configuration not stated)	8	-7	-1	-4	-12
CNC(=O)OCCc1n(C)cc[n+]1C	23	-3	102*	17	0
SMILES	rRNA inh HTS	F508del corr	ERAP1 HTS inh	ARNT TACC3 PPI	PvdQ inh
COc1ccc(-c2cc(=Nc3ccccc3)c3cc(C)ccc3o2)cc1	-11	1	0	5	-6
N#Cc1cccc(-c2ccc([C@H]3[C@H](CO)N4CCCCN(C(=O)Cc5cccnc5)C[C@@H]34)cc2)c1	-4	-3	-1	-7	x
COc1ccc(-c2cc(=O)c3c(OC)c(OC)c(OC)cc3o2)cc1	-30*	-1	-3	4	-1
COC(=O)[C@H]1[C@H](CO)[C@H]2Cn3c(cccc3=O)[C@@H]1N2C(=O)C1CC1	0	x	-3	-1	x
CC(=O)N1C[C@@H]2C(c3ccccc3)[C@H](C1)N2C (some centres not stated)	1	x	x	x	x
CCCCCCC(=O)N/N=C/c1c(O)n(C(C)CC)c(=S)[nH]c1=O (configuration not stated)	-23*	4	x	50*	-6
CCCNC(=O)[C@H]1[C@H](CO)[C@H]2Cn3c(cccc3=O)[C@H]2N1C	2	x	3	-2	x
CC(=NNC(=S)N1CC2CCC(CC2)C1)c1nccs1	8	-1	0	72*	11
COC(=O)[C@@H]1[C@@H](CO)[C@@H]2Cn3c(ccc(C4=CCCC4)c3=O)[C@H]1N2Cc1ccccn1	1	x	1	7	x
CCCCn1nnnc1C(CCSC)N1CCC(n2c(=O)[nH]c3ccccc32)CC1 (configuration not stated)	-3	5	1	x	x
Cc1nc(-c2cccc(CN(C)C(=O)Oc3ccc([N+](=O)[O-])cc3)c2)no1	-19*	2	x	x	x
COc1nc(C)nc(NC(=O)NS(=O)(=O)c2ccccc2Cl)n1	x	14*	0	9	-3
C=C1C(=O)O[C@@H]2C[C@@H](C)[C@@H]3C=CC(=O)[C@@]3(C)[C@@H](O)[C@H]12	-8	13*	-1	-1	3
CC[n+]1c(/C=C/C=C/c2ccc(N(C)C)cc2)sc2ccccc21	-56	-10	6	48*	-1
CC[C@H]1CN2CCC1C[C@@H]2[C@@H](O)c1ccnc2ccc(OC)cc12 (some centres not stated)	x	2	-2	1	-11
O=C(Cc1cccnc1)N1CCCCN2[C@@H](CO)[C@@H](c3ccc(/C=C/c4ccccc4)cc3)[C@@H]2C1	-12	0	-3	7	x
Cc1cc(OC(=O)N(C)C)nc(SCc2c(Cl)cccc2Cl)n1	-18*	3	-1	-2	0
O=c1ccc2cc(O[C@@H]3O[C@H](CO)[C@@H](O)[C@H](O)[C@H]3O)c(O)cc2o1	x	0	154*	-5	-9
CCCCCCC(=O)N/N=C/c1c(O)n(C2CC2)c(=S)[nH]c1=O	2	0	0	30*	6
